The values below come from PubChem BioAssay AID540308 (The Scripps Research Institute Molecular Screening Center, 2011).

The whole screen tested about 360,000 compounds, of which about 3,500 (0.97%) were called active. The sample as a whole holds a higher share of actives than the screen did. Values without a mark were called inactive.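 The calls were made as follows: active = activation above a per-plate cutoff, the mean activation of sample wells on that plate plus 3 SD (cut at about 8% in these data); inactive = the rest.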

The target of the test is Melanocortin receptor 4 (Homo sapiens) (UniProt P32245). Description: MC4R agonists recruiting beta-arrestin, primary screen, cell-based, luminescence, agonist arm of biased-ligand search (AID 540308). The note with it: U2OS MC4R beta-arrestin complementation, at 8.9 µM, active compounds read high, percent of melanotan II response, DMSO zero.
Sequence of Melanocortin receptor 4 (Homo sapiens) (P32245 whole entry, looked up): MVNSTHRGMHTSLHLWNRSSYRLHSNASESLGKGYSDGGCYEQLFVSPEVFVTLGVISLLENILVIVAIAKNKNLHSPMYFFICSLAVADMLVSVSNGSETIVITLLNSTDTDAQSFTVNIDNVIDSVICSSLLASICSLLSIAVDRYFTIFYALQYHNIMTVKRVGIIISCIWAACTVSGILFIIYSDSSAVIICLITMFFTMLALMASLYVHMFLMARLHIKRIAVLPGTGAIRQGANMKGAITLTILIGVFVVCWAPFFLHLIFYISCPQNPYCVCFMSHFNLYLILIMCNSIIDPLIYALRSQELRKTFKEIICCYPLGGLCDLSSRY
`Cn1c(-c2ccc(F)cc2)cnc1SCC(=O)NCc1ccco1`: the activation was -1.34%.
Regarding `O=C(Cn1nnc(-c2ccccc2)n1)N/N=C/c1ccc(-c2ccc(Cl)cc2)o1`, the activation is 9.43% (active).
For `COc1ccc(OCC(=O)Nc2ccc(N3CCC(C)CC3)cc2)cc1`, the activation is 10.2% (active).
For the molecule `COCCN(CC(=O)Nc1ccccc1C)S(=O)(=O)c1ccc(S(=O)(=O)N2CCCC2)cc1`, the activation was -3.53%.
In the case of `COc1ccccc1CNC(=O)c1cc(-c2cc(Cl)ccc2C)n[nH]1`, the activation is -0.81%.
For the molecule `COc1ccccc1CC1(C)C(=O)Nc2ccc(OC(F)(F)F)cc21` (stereo not drawn), the activation is 4.13%.
Turning to `Cc1ccc(C)c(C(O)c2ncc(-c3cccc4ccccc34)[nH]2)c1` (stereo not drawn), the activation was -2.84%.
For `COc1ccc(-c2csc(C(O)c3cccc(Cl)c3)n2)cn1` (stereo not drawn), the activation was -0.23%.
Turning to `CCCS(=O)(=O)NC(=O)C1(C)CCCN(C(=O)c2ccnc(Cl)c2)C1` (stereo not drawn), the activation is -0.96%.
With `Cc1ccc(-c2csc(NC(=O)Cn3[nH]c(=O)c4ccccc4c3=O)n2)cc1`, the activation was 16.1% (active).
Consider `CCCCCNC(=O)c1cccnc1SCC(=O)Nc1ccccc1OC`, for which the activation is -0.84%.
Take `COC(=O)c1ccccc1NC(=O)CSc1nnnn1C`: the activation is -1.06%.
As for `CCCCN(C=O)c1c(CC)nc2c(OCc3ccccc3C(=O)OC)cccn12`, the figure is 0.49%.
Consider `COc1ccc(/C=C/C(=O)c2c(O)cc(OC)cc2OC)cc1`, for which the activation is -0.69%.
`Cc1nn(-c2ccccc2)c(NC(=O)c2cccs2)c(-c2ccc(Cl)cc2)c1=O`: the activation was -1.07%.
The same measure for `CSc1ccc(CNC(=O)C2(C)CCCN2C)cc1` (stereo not drawn): 1.3%.
In the case of `Cc1ccc(-c2cnc(C(O)c3cc(Cl)cc(Cl)c3)[nH]2)cc1` (stereo not drawn), the activation is 9.5% (active).
Turning to `O=C(COC(=O)Cn1cnc2ccccc21)Nc1cccc2c1C(=O)c1ccccc1C2=O`, the activation is -2.17%.
As for `CCCCc1ccc(S(=O)(=O)NC(=O)C2(C)CCN2C(=O)c2ccccc2)cc1` (stereo not drawn), the figure is 0.97%.
As for `COc1ccc2nc(NC(=O)c3ccc(Br)s3)sc2c1`, the activation was 16.2% (active).
For the molecule `Cc1ccsc1/C=N/Nc1ccc(Cl)nn1`, the activation is 12.3% (active).
The same measure for `COc1ccc(C(CCNCc2ccccc2F)c2ccc(F)cc2)cc1` (stereo not drawn): 2.17%.
On to `CCc1nc2ccc(C(=O)NC3CCN(Cc4ccccc4)CC3)cn2c1N(C)CCN1CCOCC1`, for which the activation is -0.77%.
The same measure for `O=C(Nc1ccccc1)c1ccccc1Br`: 0.3%.
As to `CC(C)Nc1nc(NCCOc2ccccc2Cl)c2sccc2n1`, the activation was -1.08%.
In the case of `CCN(CC)c1ncnc2c1ncn2[C@H]1CN(Cc2cccs2)C[C@@H](CO)O1`, the activation is 0.8%.
As to `CCCNC(=O)C1(C)CCCN(Cc2cccc(C(F)(F)F)c2)C1` (stereo not drawn), the activation was 0.13%.
Turning to `COc1ccc(CC(N)c2csc(NC(=O)Nc3ccc(C(C)C)cc3)n2)cc1` (stereo not drawn), the activation is 4.05%.
As to `NC(N)=Nc1nc(-c2ccccc2)c2cc(Cl)ccc2n1`, the activation was 9.69% (active).
Consider `COc1ccccc1Cn1c(CO)nc2ccccc21`, for which the activation was 1.82%.
As to `COc1ccc(C(=O)n2nc(C)c(Br)c2C)cc1OC`, the activation is 1.71%.
As to `Cc1nc2c(OCc3cccc(Cl)c3)cccn2c1N(C)CC1CC1`, the activation was -0.13%.
Consider `Cc1ccc(C)c(N2CCN(S(=O)(=O)c3c(C)[nH]c(C)c3C(=O)N3CCCC3)CC2)c1`, for which the activation is -0.89%.
For the molecule `CCCc1ccc(C(O)c2ncc(-c3cccc(OC)c3)[nH]2)cc1` (stereo not drawn), the activation was -1.27%.
In the case of `COc1ccc(OCc2cc(C(=O)NCC3(C)COC3)no2)c(Cl)c1`, the activation was -0.53%.
Consider `Cc1ccc(OCC(=O)Nc2ccc(NC(=O)c3cccs3)cc2)c(C)c1`, for which the activation was 2.63%.
With `CC(=O)Nc1cccc(-c2cc3nc(NCc4cccnc4)n(C)c(=O)c3s2)c1`, the activation is 0.57%.
In the case of `O=C(CCC(=O)Nc1ccccc1)N/N=C/c1ccccc1F`, the activation was -0.29%.
As for `NCCCNC(=S)NCCCN(Cc1ccc(Cl)cc1)c1ccc(Br)cn1`, the figure is 5.16%; as for `Cc1ccc(NC(=O)c2sc3nc(N)c(C#N)cc3c2N)cc1`, 7.55%; as for `Cc1nc(C(F)(F)F)ccc1C(=O)N1CCC1(C)C(=O)NS(=O)(=O)c1ccccc1` (stereo not drawn), -2.41%.
On to `CCNC(=S)Nc1ccc2c(c1)c(=O)n(C)n2Cc1ccc(Cl)cc1`, for which the activation was -1.45%.
In the case of `COc1cc(NC(=O)c2ccc3c(c2)OCO3)ccc1NC(=O)c1cccs1`, the activation is -0.83%.
As to `CCC(=O)N1CCC(C)(C(=O)Nc2cc(OC)c(OC)c(OC)c2)C1` (stereo not drawn), the activation was -0.53%.
Consider `N#Cc1ccc(-c2ccc3nccn3c2)cc1`, for which the activation is -0.91%.
In the case of `Cc1cccc(CNC(=O)c2sc(=O)n(Cc3ccccc3C)c2C)c1`, the activation was 0.16%.
The same measure for `CC1(C(=O)NS(=O)(=O)c2ccc(C#N)cc2)CCN1C(=O)c1ccc(C2CCCCC2)cc1` (stereo not drawn): -2.29%; for `Cc1ccc(-n2c(SCC(=O)NCCC3=CCCCC3)nc3n[nH]c(C)c3c2=N)cc1Cl`: 18.2% (active).
For `CCN(CC)S(=O)(=O)c1ccc(OC)c(NC(=O)CCc2c(C)noc2C)c1`, the activation is -1.81%.
Take `COc1ccccc1C(=O)OCC(=O)NCCNC(=O)COC(=O)c1ccccc1OC`: the activation is -1.16%.
On to `CC1(C(=O)NS(=O)(=O)c2cccc(F)c2)CCN1C(=O)c1cccc2ccccc12` (stereo not drawn), for which the activation was -0.68%.
Turning to `COCCCNC(=O)c1cccc2c(-c3ccc(O)c(OC)c3)coc12`, the activation was 0.52%.
For the molecule `COc1ccc(C(C)(NC(C)=O)c2nc(-c3ccc(S(C)(=O)=O)cc3)cs2)cc1` (stereo not drawn), the activation is -1.32%.
The same measure for `Cc1ccc2nc(-c3ccccn3)cc(C(=O)Nc3ccc4c(c3)OCO4)c2c1`: 8.55% (active).
The same measure for `O=C(COc1ccc2c(c1)CCC2)N1CCN(c2ccc(F)cc2)CC1`: 0.92%.
As for `Cc1ccc(C)c(N2CCN(C(=O)CCCCCn3c(=S)[nH]c4ccc(N5CCOCC5)cc4c3=O)CC2)c1`, the activation is -2.66%.
Turning to `COC(=O)c1sccc1NC(=O)c1cc(OC)c(OC)c(OC)c1`, the activation is 10.6% (active).
As for `CNc1cncc(-c2ccc(NS(C)(=O)=O)cc2)n1`, the figure is -1.66%; as for `Cc1ccc(NC(=O)COc2ccc(/C=C3/NC(=O)NC3=O)cc2)cc1`, -1.81%.
As for `CC1(C(=O)NCc2ccc3c(c2)OCO3)CCN1C(=O)Cc1cccc2ccccc12` (stereo not drawn), the activation was -2.21%.
On to `COc1ccc(-c2sc3ccc(OC)cc3c2C#Cc2ccccn2)cc1`, for which the activation is -2.74%.
For the molecule `CCc1nc2c(OCc3ccccc3)cccn2c1N(C)C(=O)c1ccco1`, the activation is -0.58%.
As for `CSc1ccc(CN2CCC2(C)C(=O)NCc2ccccc2Br)cc1` (stereo not drawn), the activation is 0.53%.
On to `CC1(Oc2ccc(Cl)cc2)CCN(Cc2csc3ccccc23)C1` (stereo not drawn), for which the activation is 5.74%.
`O=C(COc1ccc(/C=N/NC(=O)c2ccc(O)cc2)cc1)Nc1ccc([N+](=O)[O-])cc1`: the activation is 2.23%.
With `CC1(C)CN(Cc2cccnc2)C(=O)[C@H]1CC(=O)Nc1ccc(Br)cc1`, the activation was -2.67%.
On to `COc1ccc(O)c(/C=N/N=C/c2cccc([N+](=O)[O-])c2)c1`, for which the activation was -0.29%.
As for `CCC(=O)N1CCCC1(C)C(=O)Nc1ccc2c(c1)CCN2C(C)=O` (stereo not drawn), the activation was -1.65%.
As for `CC1(C(=O)NCc2ccco2)Cc2c(-c3ccc4c(c3)OCO4)ccnc2O1` (stereo not drawn), the activation is 0.01%.
The same measure for `O=C(OCc1cn(-c2ccc(Cl)c(Cl)c2)nn1)c1ccccc1Cl`: 16.5% (active); for `CCOC(=O)C1(C)CCCN(C(=O)c2ccc(F)c(Cl)c2)C1` (stereo not drawn): -0.39%; for `COc1ccc(CNc2nnnn2C)cc1`: -2.31%.
On to `COC(=O)c1ccc(S(=O)(=O)N2CCC(c3nc4ccccc4o3)CC2)cc1`, for which the activation is -0.95%.
Consider `O=C(CSc1ccccc1)Nc1nnc(/C=C/c2ccccc2)s1`, for which the activation was 10.9% (active).
As to `OCCN1CCN(c2ncnc3c2ncn3[C@H]2CN(Cc3ccco3)C[C@@H](CO)O2)CC1`, the activation was -0.69%.
As for `Cc1nn(C)c(C(=O)NNC(=S)NC2CCCCC2)c1Cl`, the activation was -2.05%.
As to `Cc1ccc(F)c(NC(=O)CCOc2ccccc2C)c1`, the activation was -0.86%.
Regarding `O=C(CCl)N(Cc1cccc([N+](=O)[O-])c1)c1cccc(Cl)c1`, the activation was 20.4% (active).
As for `CCCS(=O)(=O)NC(=O)C1(C)CCCN(C(=O)c2cccs2)C1` (stereo not drawn), the figure is -0.48%; as for `COc1ccc(Nc2nc(NCc3ccco3)nc(N/N=C/c3ccccc3Cl)n2)cc1`, -2%; as for `O=C(CSc1cccc2cccnc12)N/N=C/c1cccnc1`, -5.02%.
As to `COc1cc(C(=O)OC(C)C(=O)NCC2CCCCC2)cc(NC(=O)c2ccco2)c1OC` (stereo not drawn), the activation was 13.3% (active).
As for `CCN(c1ccccc1)S(=O)(=O)c1ccc(C(=O)Nc2ccccc2OC)cc1`, the figure is 0.77%.
Take `CCc1ccc2c(c1)cc(CN(C(=S)Nc1ccccc1Cl)C1CC1)c1nnnn12`: the activation is 12.6% (active).
For `CCCNC(=O)C1(C)CCCN(Cc2c(C)nn(-c3ccccc3)c2C)C1` (stereo not drawn), the activation was 0.24%.
For `COc1ccc(C(=O)c2oc3ccc(Br)cc3c2NC(C)=O)cc1`, the activation is 11.7% (active).
The same measure for `O=C(NCCNc1ccc([N+](=O)[O-])cc1Cl)c1ccccc1F`: -1.37%.
`COc1ccc(Cn2c(C)c(C)c(C#N)c2NC(=O)Nc2ccc(F)cc2)cc1`: the activation is 9.65% (active).
As for `CCOC(=O)c1c(C)[nH]c(C(=O)NCCN2CCOCC2)c1C`, the activation was -1.01%.
On to `CC(=O)NC(c1cccc(F)c1)c1nc(-c2cccc(F)c2)cs1` (stereo not drawn), for which the activation was 0.2%.
As to `COc1cccc(NC(=O)C2(C)CCN2Cc2ccccc2Cl)c1` (stereo not drawn), the activation is 2.88%.
For the molecule `COc1ccc(-n2nnnc2SCC(=O)NCc2cccs2)cc1`, the activation is -3.21%.
With `Cc1ccc(O)c(NC(=S)NC(=O)COc2ccc(Br)cc2)c1`, the activation is 19.5% (active).
